Over roughly 9,900 sequences, “r (bound/input frequency ratio)” has its median near 0.7; the highest 2% begin near 6.5. For the sample, the highest values were picked, then their nearest neighbours and some sequences at random.

B1: ENSMUSG00000022095.188|Fam160b2 (ssRNA)
RNA: GGGAGUUCUACAGUCCGACGAUCGCUUCGAUAUCCGCAUGCUAGCAGUUGUUGGCUUCCCUCCUGGGCAAGGAGGAGCAGGCCAGAGCCCCUUUUGCUUCCUUUUCCUGCCCAUGCCACCUCUCGAAGCCGGGCACAGGUUGCCAGGAGGUGACAUGAAAGAGGAGGAAACUCCAUGACCUCUACAUCCCCCGCAGUCCUCCCAGCGGGGGAGGACUUCUCUGCUGCUCCGAAGAACAUCAUGCACUCCUGUGUGUGUGUGUGAGUGUGUGUGUGUGUGUGUGUGUGUGUGUGUGUGUAUGUGCUCUUGCGGUCGCACUAGUGUGGAAUUCUCGGGUGUCAAGG
B2: ENSMUSG00000022095.189|Fam160b2 (ssRNA)
RNA: GGGAGUUCUACAGUCCGACGAUCGCUUCGAUAUCCGCAUGCUAGUUGGCUUCCCUCCUGGGCAAGGAGGAGCAGGCCAGAGCCCCUUUUGCUUCCUUUUCCUGCCCAUGCCACCUCUCGAAGCCGGGCACAGGUUGCCAGGAGGUGACAUGAAAGAGGAGGAAACUCCAUGACCUCUACAUCCCCCGCAGUCCUCCCAGCGGGGGAGGACUUCUCUGCUGCUCCGAAGAACAUCAUGCACUCCUGUGUGUGUGUGUGAGUGUGUGUGUGUGUGUGUGUGUGUGUGUGUGUGUAUGUGUGUGUACUCUUGCGGUCGCACUAGUGUGGAAUUCUCGGGUGUCAAGG
B3: ENSMUSG00000022095.187|Fam160b2 (ssRNA)
RNA: GGGAGUUCUACAGUCCGACGAUCGCUUCGAUAUCCGCAUGCUAAGGCCUGCAGUUGUUGGCUUCCCUCCUGGGCAAGGAGGAGCAGGCCAGAGCCCCUUUUGCUUCCUUUUCCUGCCCAUGCCACCUCUCGAAGCCGGGCACAGGUUGCCAGGAGGUGACAUGAAAGAGGAGGAAACUCCAUGACCUCUACAUCCCCCGCAGUCCUCCCAGCGGGGGAGGACUUCUCUGCUGCUCCGAAGAACAUCAUGCACUCCUGUGUGUGUGUGUGAGUGUGUGUGUGUGUGUGUGUGUGUGUGUGUGUGCUCUUGCGGUCGCACUAGUGUGGAAUUCUCGGGUGUCAAGG
B4: ENSMUSG00000061578.732|Ksr2 (ssRNA)
RNA: GGGAGUUCUACAGUCCGACGAUCGCUUCGAUAUCCGCAUGCUAGGGGUCAUUGUUCAAUCCUGUAUCAAGACCUUGGAGUUGUCUAAGGCUGUGGGUUUUAAAUACCUGCUGCAGGCCUCCCAUCUCUGGCUCUUUGUUUCCACUCUGGCCCAAGUUUGAGUCUCCAUAUGGGCCCUUCCUGUCCUCAUGCCCUGCCUGUCUUCAUUCCACCCAUCCACCCUCCUAAGGAUUGGUCUUGUUCCGAGAGUGAUCCUGGUAACGCCAAGCCUCCCUCUGCCCCUGUGUUGGCUUCUGUGACGGACCUCUUGCGGUCGCACUAGUGUGGAAUUCUCGGGUGUCAAGG
B5: ENSMUSG00000061578.853|Ksr2 (ssRNA)
RNA: GGGAGUUCUACAGUCCGACGAUCGCUUCGAUAUCCGCAUGCUAAAGCAAAGAGCAAUACAGGAAAAGGUCAGGGGUGAGAUGUGUCAUUGCCACUUCCUCCAGCUAGGACCUUUGAGCAUCACAUUGUGAAGCCAUCCAGGGACUUGGGGGUUAGGUCAGAGGUAUCAAUACAUCUCCGGAAACAUCGUCACAGAUACCUAGAGGUACUUCAUUGAUCCCUUGAAAAGCAUGUCUUAAUUCUGUUAAGAUGUCAAUCAAGAUUACACAUCUCACUGCUUCACAGGCCAUCAGGGCCCCAUUCUCUCUUGCGGUCGCACUAGUGUGGAAUUCUCGGGUGUCAAGG
B6: ENSMUSG00000022095.187|Fam160b2|213:226;228:260 (ssRNA)
RNA: GGGAGUUCUACAGUCCGACGAUCGCUUCGAUAUCCGCAUGCUAAGGCCUGCAGUUGUUGGCUUCCCUCCUGGGCAAGGAGGAGCAGGCCAGAGCCCCUUUUGCUUCCUUUUCCUGCCCAUGCCACCUCUCGAAGCCGGGCACAGGUUGCCAGGAGGUGACAUGAAAGAGGAGGAAACUCCAUGACCUCUACAUCCCCCGCAGUCCUCCCAGCGGGGGAGGACUUCUCUGCUGCUCCGAAGAACAUCAUGCACUCCACACACACACACACACACACACACACACACACACACACACACACACACCUCUUGCGGUCGCACUAGUGUGGAAUUCUCGGGUGUCAAGG
B7: ENSMUSG00000022095.198|Fam160b2 (ssRNA)
RNA: GGGAGUUCUACAGUCCGACGAUCGCUUCGAUAUCCGCAUGCUAUUCCUGCCCAUGCCACCUCUCGAAGCCGGGCACAGGUUGCCAGGAGGUGACAUGAAAGAGGAGGAAACUCCAUGACCUCUACAUCCCCCGCAGUCCUCCCAGCGGGGGAGGACUUCUCUGCUGCUCCGAAGAACAUCAUGCACUCCUGUGUGUGUGUGUGAGUGUGUGUGUGUGUGUGUGUGUGUGUGUGUGUGUAUGUGUGUGUAUAUGUGUGUGUGUGUGUGUAUGUGUGUGUGUGUGUGUGAGUGAGUGUGUGUGUGCUCUUGCGGUCGCACUAGUGUGGAAUUCUCGGGUGUCAAGG
B8: ENSMUSG00000022095.196|Fam160b2 (ssRNA)
RNA: GGGAGUUCUACAGUCCGACGAUCGCUUCGAUAUCCGCAUGCUAUUUUGCUUCCUUUUCCUGCCCAUGCCACCUCUCGAAGCCGGGCACAGGUUGCCAGGAGGUGACAUGAAAGAGGAGGAAACUCCAUGACCUCUACAUCCCCCGCAGUCCUCCCAGCGGGGGAGGACUUCUCUGCUGCUCCGAAGAACAUCAUGCACUCCUGUGUGUGUGUGUGAGUGUGUGUGUGUGUGUGUGUGUGUGUGUGUGUGUAUGUGUGUGUAUAUGUGUGUGUGUGUGUGUAUGUGUGUGUGUGUGUGUGAGUGCUCUUGCGGUCGCACUAGUGUGGAAUUCUCGGGUGUCAAGG
B9: ENSMUSG00000022095.195|Fam160b2 (ssRNA)
RNA: GGGAGUUCUACAGUCCGACGAUCGCUUCGAUAUCCGCAUGCUAAGCCCCUUUUGCUUCCUUUUCCUGCCCAUGCCACCUCUCGAAGCCGGGCACAGGUUGCCAGGAGGUGACAUGAAAGAGGAGGAAACUCCAUGACCUCUACAUCCCCCGCAGUCCUCCCAGCGGGGGAGGACUUCUCUGCUGCUCCGAAGAACAUCAUGCACUCCUGUGUGUGUGUGUGAGUGUGUGUGUGUGUGUGUGUGUGUGUGUGUGUGUAUGUGUGUGUAUAUGUGUGUGUGUGUGUGUAUGUGUGUGUGUGUGUGCUCUUGCGGUCGCACUAGUGUGGAAUUCUCGGGUGUCAAGG
B10: ENSMUSG00000022095.181|Fam160b2 (ssRNA)
RNA: GGGAGUUCUACAGUCCGACGAUCGCUUCGAUAUCCGCAUGCUAAGAGCACUCGGGCGGCGCCAGGCAUUACCUCACAACAGGCCUGCAGUUGUUGGCUUCCCUCCUGGGCAAGGAGGAGCAGGCCAGAGCCCCUUUUGCUUCCUUUUCCUGCCCAUGCCACCUCUCGAAGCCGGGCACAGGUUGCCAGGAGGUGACAUGAAAGAGGAGGAAACUCCAUGACCUCUACAUCCCCCGCAGUCCUCCCAGCGGGGGAGGACUUCUCUGCUGCUCCGAAGAACAUCAUGCACUCCUGUGUGUGUGUGCUCUUGCGGUCGCACUAGUGUGGAAUUCUCGGGUGUCAAGG
B11: ENSMUSG00000022095.197|Fam160b2 (ssRNA)
RNA: GGGAGUUCUACAGUCCGACGAUCGCUUCGAUAUCCGCAUGCUAUUCCUUUUCCUGCCCAUGCCACCUCUCGAAGCCGGGCACAGGUUGCCAGGAGGUGACAUGAAAGAGGAGGAAACUCCAUGACCUCUACAUCCCCCGCAGUCCUCCCAGCGGGGGAGGACUUCUCUGCUGCUCCGAAGAACAUCAUGCACUCCUGUGUGUGUGUGUGAGUGUGUGUGUGUGUGUGUGUGUGUGUGUGUGUGUAUGUGUGUGUAUAUGUGUGUGUGUGUGUGUAUGUGUGUGUGUGUGUGUGAGUGAGUGUGCUCUUGCGGUCGCACUAGUGUGGAAUUCUCGGGUGUCAAGG
B12: ENSMUSG00000022095.185|Fam160b2|225:238;240:260 (ssRNA)
RNA: GGGAGUUCUACAGUCCGACGAUCGCUUCGAUAUCCGCAUGCUAUUACCUCACAACAGGCCUGCAGUUGUUGGCUUCCCUCCUGGGCAAGGAGGAGCAGGCCAGAGCCCCUUUUGCUUCCUUUUCCUGCCCAUGCCACCUCUCGAAGCCGGGCACAGGUUGCCAGGAGGUGACAUGAAAGAGGAGGAAACUCCAUGACCUCUACAUCCCCCGCAGUCCUCCCAGCGGGGGAGGACUUCUCUGCUGCUCCGAAGAACAUCAUGCACUCCACACACACACACACACACACACACACACACACACACCUCUUGCGGUCGCACUAGUGUGGAAUUCUCGGGUGUCAAGG

TDP-43, sequence (Q13148 whole entry): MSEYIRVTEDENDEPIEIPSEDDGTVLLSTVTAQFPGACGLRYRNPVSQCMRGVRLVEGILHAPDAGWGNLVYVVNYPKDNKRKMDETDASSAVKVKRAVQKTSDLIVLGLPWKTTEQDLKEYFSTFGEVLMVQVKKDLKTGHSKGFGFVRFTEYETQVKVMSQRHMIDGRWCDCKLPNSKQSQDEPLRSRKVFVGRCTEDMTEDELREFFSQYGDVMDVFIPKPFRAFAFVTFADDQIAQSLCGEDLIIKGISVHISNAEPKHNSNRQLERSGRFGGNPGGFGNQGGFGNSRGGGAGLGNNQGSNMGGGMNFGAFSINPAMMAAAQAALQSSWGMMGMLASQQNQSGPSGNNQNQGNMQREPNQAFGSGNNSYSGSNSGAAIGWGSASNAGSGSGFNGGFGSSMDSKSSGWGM

In the assay the target is TDP-43 (Homo sapiens, UniProt Q13148 1-414). The assay can be described thus: RNA Bind-n-Seq with designed 260-mer pool; 25 mM Tris-HCl, 150 mM KCl, 3 mM MgCl2, BSA (printed 500 mg/mL), 20 units/mL SUPERase IN; pH not stated; 500 nM RNA pool, 1 h, 4 C; TDP-43 5, 50, 500 nM; high values mean tight binding. The conditions noted are these: protein: recombinant; tags: SBP (GST cleaved off with PreScission; pGEX-GST-SBP). An outline of the steps:
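Duplicate measurements used two independent batches of recombinant SBP-tagged TDP-43, which was captured on streptavidin beads at 5, 50 or 500 nM. The beads were incubated with 500 nM of an in vitro-transcribed 260-nt 3′ UTR oligo pool for 1 h at 4 °C in 25 mM Tris-HCl, 150 mM KCl, 3 mM MgCl2, BSA and SUPERase IN. After washing, biotin elution, reverse transcription, PCR amplification and sequencing, binding was expressed as R: each oligo's normalized read abundance in the bound sample over its abundance in input.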
In the case of B1, the binding signal is 7.09 R (bound/input frequency ratio).

As to B2, the binding signal is 5.45 R (bound/input frequency ratio).

With B3, the binding signal is 6.28 R (bound/input frequency ratio).

Turning to B4, the binding signal is 1.54 R (bound/input frequency ratio).

As to B5, the binding signal is 0.223 R (bound/input frequency ratio).

Turning to B6, the binding signal is 1.89 R (bound/input frequency ratio).

On to B7, for which the binding signal was 10 R (bound/input frequency ratio).

With B8, the binding signal is 6.8 R (bound/input frequency ratio).

As to B9, the binding signal was 9.34 R (bound/input frequency ratio).

With B10, the binding signal was 0.283 R (bound/input frequency ratio).

For the molecule B11, the binding signal was 6.5 R (bound/input frequency ratio).

For B12, the binding signal is 2.7 R (bound/input frequency ratio).
